Growth data for 15 compounds are collected here from PubChem BioAssay (NCI).

About 83,000 compounds went through this panel and 20% of them were active in at least one assay; those are over-represented in the sample as a whole.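 Note: values are percent growth. 100 is the growth of untreated cells, values between 100 and 0 indicate rising inhibition; between -100 and 0 indicates cell death.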 The source made the active and inactive calls. How the source made its calls: active means growth percent below 10; inactive means the rest.

The assay concerns A498 renal. Description: NCI-60 one-dose screen, 48 h (100 = growth as untreated, 0 = no growth, -100 = all killed). As to conditions: 10 µM unless noted.
In the case of `COc1ccc(-c2csc(NC(=O)CN3CCN(c4cc5c(cc4F)c(=O)c(C(=O)O)cn5C4CC4)CC3)n2)cc1`, the growth is -10.1% (active).
With `O=C(O)c1ccc(=O)[nH]n1`, the growth was 105% (inactive).
Regarding `COc1ccc(-c2cc(NC(=O)Nc3ccc(O)cc3)no2)cc1`, the growth was 30.9% (inactive).
Take `CCN(CC)CCCNc1cc(OC)cc2nc3cc(Cl)ccc3nc12`: the growth is 14.3% (inactive).
As for `Clc1nc(Cl)c2c3c(sc2n1)CCCC3`, the growth is 127% (inactive).
Regarding `CNCCCn1c2c(c3ccc([N+](=O)[O-])cc3c1=O)C(=O)c1cc(OC)cnc1-2`, the growth was -97% (active).
Regarding `C=C1CC2(OC1=O)C(=O)Nc1ccccc12` (stereo not given), the growth was 72.8% (inactive).
In the case of `CN1CCN(Cc2ccc(NC(=O)c3cncc(C#Cc4c(N)ncc5ccc(C#N)cc45)c3)cc2C(F)(F)F)CC1`, the growth was 43.3% (inactive).
`O=C1O[C@H]([C@H](O)CO)C(O)=C1O`: the growth was 94.3% (inactive).
As to `COC(=S)SCN(CSC(=S)OC)c1ccc(Cl)cc1`, the growth was 86.8% (inactive).
Regarding `Cc1ccc(/C=C2\Oc3cc(OCC(=O)c4ccc(Cl)cc4)ccc3C2=O)cc1`, the growth is 113% (inactive).
Take `CCN(C(=O)CN1CCN(c2cc3c(cc2F)c(=O)c(C(=O)O)cn3C2CC2)CC1)c1nc(-c2ccc(OC)cc2)cs1`: the growth was 66.6% (inactive).
With `OC(c1cc(-c2ccccc2)nc2ccc(Cl)cc12)C1CCCCN1` (stereo not given), the growth was 64.6% (inactive).
As for `CC#CC#Cc1cccc(=O)o1`, the figure is 113% (inactive); as for `CNCc1cccc2c1OCCOCCOCCN(C)S(=O)(=O)c1ccc(cc1)-c1cnc(N)c(n1)C(=O)N2`, 36.7% (inactive).
